Measurements: the supplement of paper PMC12632987

T1: USP38, Q8NB14
T1 chain: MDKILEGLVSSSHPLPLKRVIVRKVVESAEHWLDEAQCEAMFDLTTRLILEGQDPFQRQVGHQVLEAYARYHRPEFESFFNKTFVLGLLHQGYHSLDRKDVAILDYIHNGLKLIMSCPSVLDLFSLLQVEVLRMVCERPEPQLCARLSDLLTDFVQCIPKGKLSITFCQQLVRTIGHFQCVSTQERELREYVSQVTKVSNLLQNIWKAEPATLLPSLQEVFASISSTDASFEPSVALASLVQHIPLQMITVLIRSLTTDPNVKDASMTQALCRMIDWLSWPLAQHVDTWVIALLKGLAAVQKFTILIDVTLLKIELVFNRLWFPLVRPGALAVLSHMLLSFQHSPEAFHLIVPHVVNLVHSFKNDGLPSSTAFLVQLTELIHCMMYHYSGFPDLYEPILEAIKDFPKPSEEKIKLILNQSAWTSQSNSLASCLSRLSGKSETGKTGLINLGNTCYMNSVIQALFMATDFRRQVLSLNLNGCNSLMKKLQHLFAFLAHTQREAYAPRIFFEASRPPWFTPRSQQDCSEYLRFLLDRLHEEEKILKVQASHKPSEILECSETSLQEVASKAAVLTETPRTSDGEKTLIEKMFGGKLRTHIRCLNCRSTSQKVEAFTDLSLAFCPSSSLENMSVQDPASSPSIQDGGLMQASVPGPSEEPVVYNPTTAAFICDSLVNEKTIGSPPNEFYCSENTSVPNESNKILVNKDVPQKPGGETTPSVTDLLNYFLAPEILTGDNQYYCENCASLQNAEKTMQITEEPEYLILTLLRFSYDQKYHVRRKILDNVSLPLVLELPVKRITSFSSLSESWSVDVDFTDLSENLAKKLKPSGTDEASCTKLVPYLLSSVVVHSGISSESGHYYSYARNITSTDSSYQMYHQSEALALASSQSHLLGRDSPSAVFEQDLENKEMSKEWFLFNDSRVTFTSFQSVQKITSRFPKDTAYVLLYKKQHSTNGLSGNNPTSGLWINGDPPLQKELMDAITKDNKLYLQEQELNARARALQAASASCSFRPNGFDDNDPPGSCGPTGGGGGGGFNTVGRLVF

B1: usp_38_diff_out_18_14_329 (protein)
chain: SEELREAILSNLKSLKKEVEKVTERTLKVLEKLKDDPESAKSLIDTRKQALDGVIKYAEEVEKEAEAAGDEETAKAAKELKKAAKEAKAKLEEAEKKLKE
B2: usp_38_diff_out_18_14_315 (protein)
chain: SEELQEAELSSLKILKEDVVRDTERAIRLLEKSKDDPERVKRIYERRMRNLAGVREYAKEVLERAKKEGNEELLKAAEELLKTVDAAEERLEAKYKEVMA
B3: usp_38_diff_out_18_14_325 (protein)
chain: DAELIAATLANLKSLTEETKKDTERLEKVVEKLKDDPESARSLLETRRQAYEGVKEYAEETKKEAEANGDKELAAAAQELKDAAEKALEKIDKLLKELEA
B4: usp_38_diff_out_18_14_318 (protein)
chain: SEELIKQTLSNVKKLTEEVKKDTKRTLKILEKLKDDKESALSLIDTRIQALNGVIKYAEELKKEAEKLGNKELAEAAKELIKAAKEAKKELEKRKKALKE
B5: usp_38_diff_out_18_14_314 (protein)
chain: SEELEEAELSALKTLTADVEADTARKIELLEKAKDDPERVKRIYDRALRDLAGVRTYAEEVLKRAKERGNEELLAAAEALLATVDAAEARLTAKYEEVMK
B6: usp_38_diff_out_18_14_332 (protein)
chain: SEELTEQIISNLEKLTKDVKENTARTLKIVEKLKDDPESALSLLDTRIQALKGVEKYAKEVLEEAKKEGNKKLEEAAEKLLKEAKAAIKTLEEKRAALKA
B7: usp_38_diff_out_18_14_339 (protein)
chain: SSELAEAELSNLKSLTEEVKKVTERTEKIIEKLKDDPESAKSLLETRRQAYEGVIKYADEVLKRAEEEGYEELAKAAKELRDEAEKALERLEKLEKELEK
B8: usp_38_diff_out_18_14_341 (protein)
chain: SAELAAATLANLKSLTAEVKEVTARTEKIVEKLKDDPEAALSLLDTRKQAYEGVITYAEEVAKEAKAAGDAELEAAAKELKKAAEEALAKMEKLRAELKA
B9: usp_38_diff_out_18_14_319 (protein)
chain: MEELIEAEKANLKSLTAEVERDTARRLAVVDALRDDPDAAQSLLDTAAQALQGVIAYAEEVAKRAEELGNEELKKAAEELKAAARAALARLEARRAELAA
B10: usp_38_diff_out_18_14_331 (protein)
chain: SEELRKAKLDNLKLLTKEVKEDTERTLRILERLRGDPEAARSLIDTRIQALEGVIKYAEEVKKEAEEAGDEELAKAAEELKKAAEEAKRRLEEARRRLEA
B11: usp_38_diff_out_18_14_311 (protein)
chain: AEELAQAELDNLKSLTTAVTADTARVIRLLEQSKDDPERVKRIYERAKRNLAGVETYAQEVKARAEAAGDADLVAAADALLATVAAARAAIEAAYKAVMA
B12: usp_38_diff_out_18_14_310 (protein)
chain: SEELAEAEKSNLEKLTKEVEEDTERVIRLLEKAKDDPERVKRIYERAKRNLAGVETYAKEILERAKKAGDEETKKAAEELLKKIAEARERIEKAYEEVMK
B13: usp_38_diff_out_18_14_334 (protein)
chain: AAELRAATKANLKTLTAEVKENTERTLRIVDKLKDDPESALSLLDTRIQALKGVAKYAQEVKKEAEEAGDAELKAAAEALLKAAKAAIEELEKRRKELKE
B14: usp_38_diff_out_18_14_335 (protein)
chain: SEELTAATLANVKTLLEDVKKVTERTKKIVAKLKDDPESATSLLESRIQAYEGVIKYAEETLEEAKKAGDKELAAAAKELIKAAKEAKEEFEKLLAELKA
B15: usp_38_diff_out_18_14_328 (protein)
chain: SAELREALLSNLETLTKEVKEVTERTLKIVDKLKGDPEAARSLLDTRIQALEGVIKYAEEVAKEAKAAGDKELEAAAEKLKKEAEKAKKELEEKKKALEA
B16: usp_38_diff_out_18_14_340 (protein)
chain: SDELAKATLANLKTLTEEVKKVTERTEKIIKKLADDPEAAKSLLDTRKQAYQGVITYAKEVAEEAKAAGYKELLAAAEELKKAAEEALKTLEKLEKELKA
B17: usp_38_diff_out_18_14_324 (protein)
chain: SEELIKARISNLKSLTEEVKKVTARKLKVIDALKDDPESATALIDTQLQALEGVIKYAEEEKKEAEKLGNEELIKAAEELKKAAEEAKAELEKKRKELAA
B18: usp_38_diff_out_18_14_312 (protein)
chain: SEEEAEALLSSVEILTADVERDTARKIRLLEAAKDDPELVERIYERALRDLAGVEAYAEEVLAQAKAEGNAELEAAAQALLATVAAARARLEAAYAAVRA
B19: usp_38_diff_out_18_14_323 (protein)
chain: SEELREATKSNLKTLTAEIKEWTARRLKVIEKLKDDPESATSLLDTAKQALQGVIKYAEEVKREAEEEGDEELKKAATETKKAAEDALKQLEAKEAKLKA
B20: usp_38_diff_out_18_14_336 (protein)
chain: SEELRKAEIENLKTLLKEVKKDTERTIKIVEKLKDDKDSATSLLETRIQAYEGVIKYAEELKERAKKEGDKELIAAAEELIKAAKEAKEKLKELLKKLKA
B21: usp_38_diff_out_18_14_327 (protein)
chain: SEELKEALLSNLKLLKEEVKKDTERTLKILEKLKGDPESARSLIDTRIQALEGVIKYAEEVAKMAKEEGDEELKKAAEELKKEAEEAKKKLEEKRKELEK
B22: usp_38_diff_out_18_14_317 (protein)
chain: SEELSKALLSNLKTLTKEVEEDTKRLEKIVEALKDDPEAARSLLETRRQAYEGVAKYAKEVLKEAKEAGDEELAKAAEELLKAAEKALEEVEKRLKELEE
B23: usp_38_diff_out_18_14_330 (protein)
chain: SEELRKAKLSNLKSLKAEVEEVTARTLRVVERLRGDPESARALLDTRIQALDGVIKYAEEVAKEAKAAGDEELAKAAEELKEAARAARARLEAAAAALAA
B24: usp_38_diff_out_18_14_337 (protein)
chain: SEELRQQLLENLKSLTEEVKKEKERTLKIIEKLKDDPESALSLLDTRIQALDGVIKYAKEVAKEAKEEGDKELLEAAEKLIKEAEKAKKELEKKRAELKA
B25: usp_38_diff_out_18_14_343 (protein)
chain: SEELAEAELANLKSLKEEVKRVTERTKKIIEKLKDDPEAALSLLDTRIQAYKGVIKYAEEVLKEAKKAGYEELAKAAEELKKAAEEALKELERLRKELEA
B26: usp_38_diff_out_18_14_313 (protein)
chain: SEELREAEKSSLEILKKDVEEDTERKIKLLKKAKNDPERVKRIYERAMRDLEGVKKYAEEVLKRAEEEGDEETKKAAEELLKKVEEARERLEKAYKEVME
B27: usp_38_diff_out_18_14_333 (protein)
chain: SSELEEQLISNFKSLTEEVKRDTERTLEIVEKLKDDPDAALALLDTRIQALEGVAKYAKEVKKEAEENGNEELKAAAEELLKAAEEAIKKLKEKRKELKA
B28: usp_38_diff_out_18_14_346 (protein)
chain: DEELAKQLKEQFESLTKEVEENTKRLKEIVEKLKDDPESALSLLETRIQALEGVIKYAEEEKKRAKAAGFEELAAAAEKLIKAAKAAKEEAEKLKKELKA
B29: usp_38_diff_out_18_14_316 (protein)
chain: SEEEEEALLSAVEILKADVERDTDRKIRLLEKAKDDPELVERIYERALRDLAGVEAYAKEVEKEAKKNGNEKLLKAAKELLKTVAAARERLEAAYKEVMA
B30: usp_38_diff_out_18_14_326 (protein)
chain: SEELTEATLSNLKSLTEETKKTTERLKKIVEKLKDDKESALSLLDTRTQAFKGVLKYAEETEKEAKKAGNEELLAAAKELKEAAKKALEEIEKLKKELEE
B31: usp_38_diff_out_18_14_345 (protein)
chain: GEELEEQIKANLELLTKEVKENTERLVKILEKLKDDPESALSLIDTRLQALNGVKAYAEEELKRAKERGNEELKKAAEELIKAAEEAIKTLEELRKKLKA
B32: usp_38_diff_out_18_14_344 (protein)
chain: SEELRKATKSNLESLKKDVKEVTERTKKIVAKLKDDPESALSLLETRIQALEGVIKYAEETLKEAEEEGDEELKKAAEELKKEAEEAKAEFEALLAALKA

Biological target: T1, USP38, Q8NB14
Assay: median log2 fold change of GCK-ALFA target abundance (FLAG IP / Myc IP barcode read proportion) (log2 ratio); each designed protein is fused to an ALFA-tag nanobody in HEK293 cells to bring the named protein to FLAG-tagged glucokinase (GCK); Myc marks an untargeted standard; higher = target protein stabilised (more abundant)
Conditions: target protein: 3xFLAG-MCP-GCK-ALFA reporter; HEK293 landing pad (RPLP)
In short: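 An ALFA-nanobody-fused binder library was recombined into HEK293 landing-pad cells and induced with 2 μg mL^−1 doxycycline. Cells were transfected with a plasmid expressing a FLAG-tagged target and a Myc-tagged standard. After 48 h, lysates underwent anti-FLAG and anti-Myc immunoprecipitation, and circular RNA barcodes were reverse transcribed, amplified and sequenced. Target abundance is the per-binder median log2 ratio of FLAG to Myc barcode read proportions. Barcodes needed ≥10^−7 proportion in both replicates, binders ≥3 barcodes per replicate, and a 10^−6 pseudocount was added; the two replicates were pooled.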

| Binder | median log2 fold change |
| --- | --- |
| B1 | -0.556 |
| B2 | 0.253 |
| B3 | 0.134 |
| B4 | -0.746 |
| B5 | 0.22 |
| B6 | 0.139 |
| B7 | 0.0814 |
| B8 | 0.0312 |
| B9 | 0.235 |
| B10 | 0.193 |
| B11 | -0.0344 |
| B12 | 0.384 |
| B13 | 0.0876 |
| B14 | -0.351 |
| B15 | -0.102 |
| B16 | -0.499 |

| Binder | median log2 fold change |
| --- | --- |
| B17 | 0.13 |
| B18 | 0.0395 |
| B19 | -0.403 |
| B20 | -0.177 |
| B21 | -0.444 |
| B22 | -0.378 |
| B23 | 0.0025 |
| B24 | 0.0476 |
| B25 | -0.329 |
| B26 | 0.328 |
| B27 | -0.013 |
| B28 | -0.0584 |
| B29 | 0.00386 |
| B30 | -0.166 |
| B31 | -0.0272 |
| B32 | 0.232 |
